Source: PubChem BioAssay (NCATS)
Inconclusive results are not listed. Active and inactive are the calls of the source. Calls follow the shape of the dose curve; as a rule, active = well fitted curve in the direction sought with a large enough effect; inconclusive = small, poorly fitted or top-dose-only effect, or another doubt; inactive = no such curve, though single readings can be large; an effect the other way counts as inactive or inconclusive.

Legend:
[1] = Quantitative High-Throughput drug screen in 47 multiple myeloma cell lines against the NCATS MIPE library collection: JIM3_ECACC cell viability assay (AID 1918963; also: nearly all actives have a fitted effect of over 35% in size)
Outline: (§1)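 Relative luminescence from CellTiter-Glo served as the viability signal, referenced to DMSO-treated (100%) and cell-free medium (0%) controls. Treatment lasted 48 hours at 37C with 500 cells per well.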

[2] = Quantitative High-Throughput drug screen in 47 multiple myeloma cell lines against the NCATS MIPE library collection: H1112_PLB cell viability assay (AID 1918967; also: nearly all actives have a fitted effect of over 30% in size; also: potency is read from the fitted curve at half-maximal effect)
Outline: (§2)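 Myeloma cell lines, 500 cells per well, exposed to MIPE 4.0 library compounds for 48 h at 37C, 5% CO2. Viability from ATP by CellTiter-Glo luminescence; normalised to DMSO (100%) and media-only (0%) wells.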

[3] = Quantitative High-Throughput drug screen in 47 multiple myeloma cell lines against the NCATS MIPE library collection: Karpas25_ECACC cell viability assay (AID 1918968; also: nearly all actives have a fitted effect of over 35% in size; also: potency is read from the fitted curve at half-maximal effect)
Outline: as §2

[4] = Quantitative High-Throughput drug screen in 47 multiple myeloma cell lines against the NCATS MIPE library collection: KMS12BM_JCRB cell viability assay (AID 1918971); also: nearly all actives have a fitted effect of over 35% in size; also: potency is read from the fitted curve at half-maximal effect
Outline: (§3)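 Myeloma cells (500 per well) were exposed to MIPE 4.0 compounds by pin transfer and incubated 48 hours at 37C, 5% CO2. Viability was read as ATP by CellTiter-Glo luminescence, normalised to DMSO (100%) and media-only (0%) wells.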

[5] = Quantitative High-Throughput drug screen in 47 multiple myeloma cell lines against the NCATS MIPE library collection: KMS12PE_JCRB cell viability assay (AID 1918972); also: nearly all actives have a fitted effect of over 30% in size; also: potency is read from the fitted curve at half-maximal effect; as to viability: series mostly up to about 46 µM
Outline: as §1

[6] = Quantitative High-Throughput drug screen in 47 multiple myeloma cell lines against the NCATS MIPE library collection: KMS20_JCRB cell viability assay (AID 1918973); also: nearly all actives have a fitted effect of over 45% in size; also: potency is read from the fitted curve at half-maximal effect
Outline: as §2

[7] = Quantitative High-Throughput drug screen in 47 multiple myeloma cell lines against the NCATS MIPE library collection: KMS26_JCRB cell viability assay (AID 1918975); also: nearly all actives have a fitted effect of over 45% in size; also: potency is read from the fitted curve at half-maximal effect
Outline: as §3

[8] = Quantitative High-Throughput drug screen in 47 multiple myeloma cell lines against the NCATS MIPE library collection: MMM1_PLB cell viability assay (AID 1918976); also: nearly all actives have a fitted effect of over 35% in size; also: potency is read from the fitted curve at half-maximal effect
Outline: (§4)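 Readout: median RLU from CellTiter-Glo after 5 min at room temperature. Preceding step was 48 h drug treatment of 500 cells/well at 37 °C, 5% CO2, with DMSO-only and media-only control wells.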

[9] = Quantitative High-Throughput drug screen in 47 multiple myeloma cell lines against the NCATS MIPE library collection: NCIH929_DSMZ cell viability assay (AID 1918978); also: nearly all actives have a fitted effect of over 35% in size; also: potency is read from the fitted curve at half-maximal effect
Outline: as §4

[10] = Quantitative High-Throughput drug screen in 47 multiple myeloma cell lines against the NCATS MIPE library collection: OCIMY1_PLB cell viability assay (AID 1918979); also: nearly all actives have a fitted effect of over 35% in size; also: potency is read from the fitted curve at half-maximal effect; as to viability: series mostly up to about 46 µM
Outline: as §4

[11] = Quantitative High-Throughput drug screen in 47 multiple myeloma cell lines against the NCATS MIPE library collection: MM1S_ATCC cell viability assay (AID 1918980); also: nearly all actives have a fitted effect of over 45% in size; also: potency is read from the fitted curve at half-maximal effect
Outline: as §4

[12] = Quantitative High-Throughput drug screen in 47 multiple myeloma cell lines against the NCATS MIPE library collection: MM1R_ATCC cell viability assay (AID 1918981); also: nearly all actives have a fitted effect of over 35% in size; also: potency is read from the fitted curve at half-maximal effect
Outline: as §4

[13] = Quantitative High-Throughput drug screen in 47 multiple myeloma cell lines against the NCATS MIPE library collection: JIM1_ECACC cell viability assay (AID 1918964)
Outline: as §2

[14] = Quantitative High-Throughput drug screen in 47 multiple myeloma cell lines against the NCATS MIPE library collection: INA6_PLB cell viability assay (AID 1918965; also: nearly all actives have a fitted effect of over 55% in size; also: potency is read from the fitted curve at half-maximal effect)
Outline: as §1

[15] = Quantitative High-Throughput drug screen in 47 multiple myeloma cell lines against the NCATS MIPE library collection: KMS27_JCRB cell viability assay (AID 1918970); also: nearly all actives have a fitted effect of over 30% in size; also: potency is read from the fitted curve at half-maximal effect
Outline: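 Each line is seeded at 500 cells per well and treated with library compounds for 48 hours under 37 °C, 5% CO2. CellTiter-Glo is then added for 5 min at room temperature before median relative luminescence is recorded.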

[16] = Quantitative High-Throughput drug screen in 47 multiple myeloma cell lines against the NCATS MIPE library collection: MOLP8_DSMZ cell viability assay (AID 1918977); also: nearly all actives have a fitted effect of over 45% in size; also: potency is read from the fitted curve at half-maximal effect
Outline: as §4

[17] = Quantitative High-Throughput drug screen in 47 multiple myeloma cell lines against the NCATS MIPE library collection: KHM11_PLB cell viability assay (AID 1918962); also: nearly all actives have a fitted effect of over 35% in size; also: potency is read from the fitted curve at half-maximal effect
Outline: as §1

[18] = Quantitative High-Throughput drug screen in 47 multiple myeloma cell lines against the NCATS MIPE library collection: JJN3_DSMZ cell viability assay (AID 1918966; also: nearly all actives have a fitted effect of over 50% in size; also: potency is read from the fitted curve at half-maximal effect)
Outline: as §2

Measured: Potency

O=c1oc2cc(O)ccc2s1
active: [3] 7.43 µM | [8] 16.6 µM | [11] 0.935 µM
not listed: [13] | [14] | [15] | [16] | [17] | [18]
inactive: all other assays above

CN(C)[C@@H](CCOc1cccc2ccccc12)c1ccccc1
inactive: [13] | [15] | [10]
active: [14] 18.7 µM | [2] 18.7 µM | [6] 14.8 µM | [8] 20.9 µM | [11] 23.5 µM

CCOc1cc(CC(=O)N[C@@H](CC(C)C)c2ccccc2N2CCCCC2)ccc1C(=O)O
inactive: [14] | [2] | [3] | [9] | [10]
active: [6] 0.59 µM

CN(C)CCc1c[nH]c2ccc(Cn3cncn3)cc12
inactive: [1] | [2] | [3] | [4] | [7] | [10] | [12]
active: [14] 1.66 µM | [15] 16.6 µM

CCCCCCCCOc1ccccc1C(=O)Nc1ccc(C(=O)OCC[N+](C)(CC)CC)cc1
active: [14] 18.7 µM | [3] 9.35 µM | [15] 6.62 µM | [4] 18.7 µM | [5] 4.69 µM | [6] 16.6 µM | [7] 16.6 µM | [8] 16.6 µM | [16] 20.9 µM

Cc1ccc(NC(=O)c2ccc(CN3CCN(C)CC3)cc2)cc1Nc1nccc(-c2cccnc2)n1
inactive: [2] | [16] | [10] | [12]
active: [14] 16.6 µM | [3] 23.5 µM

CNC[C@@H](O)[C@@H](O)[C@H](O)[C@H](O)CO
inactive: [13] | [15] | [7] | [16] | [10]
active: [3] 20.9 µM

CCN(CC)CCOc1ccc(Cc2ccccc2)cc1
inactive: [17] | [2] | [6] | [9] | [10]
active: [3] 14.8 µM | [11] 23.5 µM

Cc1ccc(C)c(OCCCC(C)(C)C(=O)O)c1
active: [14] 20.9 µM | [9] 23.5 µM
inactive: [18] | [4] | [16] | [10]

O=C1NC(=O)C(c2ccccc2[N+](=O)[O-])=C1Nc1ccc(O)c(Cl)c1
active: [3] 13.2 µM | [5] 10.5 µM
inactive: [13] | [2] | [10]

CC1=C(C)C(=O)C(C(CCCCCC(=O)O)c2ccccc2)=C(C)C1=O (configuration not stated)
inactive: [2] | [6] | [9]

CN(C)C(=O)[C@H](O)[C@H](Cc1ccccc1)NC(=O)c1cc2cc(Cl)ccc2[nH]1
inactive: [17]
active: [14] 0.833 µM | [18] 1.66 µM | [3] 1.66 µM | [5] 2.09 µM | [6] 7.43 µM | [7] 20.9 µM | [9] 1.32 µM | [11] 18.7 µM | [12] 13.2 µM

Cc1cccc(-c2[nH]ncc2-c2ccc3ncccc3n2)n1
active: [11] 14.8 µM
inactive: [1] | [2] | [5] | [8] | [9] | [10]

Cn1c(NCCN(CCO)CCCc2ccc([N+](=O)[O-])cc2)cc(=O)n(C)c1=O
active: [15] 26.4 µM | [5] 20.9 µM | [11] 23.5 µM
inactive: [2] | [7] | [10]

C[C@H](Cc1ccc(O)c(O)c1)[C@@H](C)Cc1ccc(O)c(O)c1
inactive: [13]
active: [14] 9.35 µM | [18] 14.8 µM | [3] 14.8 µM | [4] 16.6 µM | [7] 23.5 µM | [8] 6.62 µM | [16] 5.26 µM | [9] 9.35 µM | [10] 18.7 µM | [11] 20.9 µM | [12] 20.9 µM

CCc1nc(N)nc(N)c1-c1ccc(Cl)cc1
active: [14] 10.5 µM | [11] 16.6 µM
inactive: [17] | [13] | [6] | [16] | [9]

CCCCN(CCCC)CCC(O)c1cc2c(Cl)cc(Cl)cc2c2cc(C(F)(F)F)ccc12 (configuration not stated)
inactive: [5] | [7] | [10] | [11]
active: [14] 18.7 µM | [3] 14.8 µM | [4] 20.9 µM

Cc1cc2cc3c(C)cc(=O)oc3c(C)c2o1
inactive: [16]
active: [18] 5.26 µM | [3] 20.9 µM | [15] 26.4 µM | [4] 16.6 µM | [9] 8.33 µM | [11] 5.9 µM | [12] 20.9 µM

NC(=NCc1ccccc1)NC(=O)c1nc(Cl)c(N)nc1N
inactive: [4] | [7] | [10] | [12]
active: [17] 10.5 µM | [14] 9.35 µM | [2] 0.935 µM | [3] 2.09 µM | [15] 33.2 µM | [5] 23.5 µM | [6] 7.43 µM | [9] 1.32 µM | [11] 0.935 µM
